Screens from PubChem.
Pf Dd2 growth – P. falciparum Dd2 growth inhibition. SYBR Green, 72 h; active compounds read low. actives 2.3% (n = 94,000). activity change, % at 10 µM; in the data active means activity change below about -80%; inconclusive means no clear call, values can overlap the other calls
C diff growth – C. difficile growth inhibition; growth activity, negative = inhibition, % at 16 µg/mL (by protocol); AID 1259249; Clostridium difficile clinical isolate growth, OD600, 24 h; active compounds read low; actives 0.25% (n = 86,000);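 active means mean growth activity at or below -80% and every replicate also at or below -80%; inconclusive means mean at or below -80% but some replicate above -80%; inactive means mean growth activity above -80%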
T cruzi growth-1 – blocks T. cruzi growth in NIH3T3 culture. T. cruzi beta-gal in NIH3T3, GalScreen luminescence, 90 h. inhibition, % at 8.34 µM. actives 5.9% (n = 77,000);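 active means mean inhibition above about 93%, with at least 55% of replicates each passing it, limit read from the data, passing the limit was not always enough; inconclusive means only one of those two conditions holds; inactive means neither condition holds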
T cruzi growth-2 – inhibitors of T. cruzi proliferation | shares compounds with T cruzi growth-1 | T. cruzi beta-gal in NIH3T3, GalScreen luminescence, 90 h | inhibition, % at 8.35 µM | actives 72% (n = 5,600) | AID 651739;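 active means mean replicate inhibition above about 95% and at least 55% of replicates individually reaching it, limit read from the data; inconclusive means only one of the two criteria is met; inactive means neither criterion is met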
T cruzi growth-3 – inhibitors of T. cruzi proliferation; shares compounds with T cruzi growth-1; T. cruzi beta-gal in NIH3T3, GalScreen luminescence, 90 h; inhibition, % at 2.09 µM; actives 21% (n = 5,600); AID 651740;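 active means mean inhibition above about 95%, with at least 55% of replicates also reaching it, limit read from the data; inconclusive means meets just one of the two conditions; inactive means meets neither condition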
NIH3T3 tox – cytotoxicity in mouse NIH/3T3 fibroblasts | shares compounds with T cruzi growth-1 | NIH/3T3 viability, CellTiter-Glo ATP luminescence, 90 h | cytotoxicity (signal decrease), % at 8.35 µM | actives 14% (n = 5,600) | AID 651742;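 active means mean signal decrease across replicates above about 35% based on untreated-well scatter, with enough replicates individually passing, limit read from the data; inconclusive means no rule stated though some were filed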
3T3 cytotox 2 – cytotoxicity in mouse NIH/3T3 fibroblasts; shares compounds with T cruzi growth-1; NIH/3T3 viability, CellTiter-Glo ATP luminescence, 90 h; inhibition, % at 24.9 µM; actives 56% (n = 5,600); AID 651744;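 active means mean loss of cell viability signal at or above a set limit, and enough replicates individually reaching it; inconclusive means meets only the mean limit or only the replicate share; inactive means meets neither condition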
A number is an active result; – = inactive; ? = inconclusive; · = no result shown. Rows were chosen to be rich in hits. Some 6.8% of all compounds tested hit in one or more screens of this group.

SMILES | Pf Dd2 growth | C diff growth | T cruzi growth-1 | T cruzi growth-2 | T cruzi growth-3 | NIH3T3 tox | 3T3 cytotox 2
Cc1cc(C(=O)Nc2cccc3c2O[C@@H](CN(C)Cc2ccncc2)[C@H](C)CN([C@@H](C)CO)C3=O)n(C)n1 | – | – | – | · | · | · | ·
C[C@@H]1CN([C@H](C)CO)C(=O)c2cc(C#Cc3ccccn3)cnc2O[C@H]1CN(C)Cc1cncnc1 | – | – | 104.0 | 106.7 | – | – | –
CCCC(=O)N1CC2(CN(S(=O)(=O)CC)C2)c2c(n(C)c3cc(OC)ccc23)[C@@H]1CO | – | – | · | · | · | · | ·
C[C@H](CO)N1C[C@H](C)[C@@H](CN(C)Cc2ccc3c(c2)OCO3)OCCCC[C@H](C)Oc2ccc(NC(=O)Nc3cccc4ccccc34)cc2C1=O | – | · | ? | 103 | 111 | – | 42
CO[C@H]1CN(C)C(=O)c2cc(NC(=O)c3ccc(F)cc3)ccc2OC[C@@H](C)N(C(C)=O)C[C@@H]1C | – | – | – | · | · | · | ·
COc1ccc2c3c([nH]c2c1)[C@@H](CO)NCC31CN(C(=O)c2ccccc2)C1 | – | – | · | · | · | · | ·
COc1ccc(S(=O)(=O)Nc2ccc3c(c2)C(=O)N([C@@H](C)CO)C[C@@H](C)[C@H](CN(C)C(=O)Nc2ccc(C(F)(F)F)cc2)OCCCC[C@H](C)O3)cc1 | – | – | – | · | · | · | ·
COCC(=O)N1[C@@H](C#N)[C@@H](c2ccccc2C2=CCCC2)[C@@H]1CO | – | – | · | · | · | · | ·
Cc1ccccc1S(=O)(=O)N1[C@@H](C#N)[C@@H](c2ccc(-c3ccccc3)cc2)[C@@H]1CO | – | – | 102 | 101 | 103 | 50 | 73
CCC(=O)N1[C@@H]2c3ccc(/C=C/c4ccccc4)c(=O)n3C[C@H]1[C@H](CO)[C@H]2C(=O)N(C)C | – | – | – | · | · | · | ·
C[C@H]1CCCCO[C@H](CN(C)Cc2ccc3c(c2)OCO3)[C@@H](C)CN([C@@H](C)CO)C(=O)c2cc(NC(=O)Nc3ccccc3)ccc2O1 | – | – | – | · | · | · | ·
O=C(c1ccc(F)cc1)N1CCCCN2[C@H](CO)[C@@H](c3ccc(-c4ccc(F)cc4)cc3)[C@@H]2C1 | – | – | 100 | 99 | 103 | – | 104
CC(C)CC#Cc1ccc2c(c1)O[C@@H](CN(C)C(=O)C1CCCCC1)[C@@H](C)CN([C@@H](C)CO)S2(=O)=O | – | – | 112.7 | ? | ? | – | 105.4
C[C@H]1CCCCO[C@H](CN(C)C)[C@@H](C)CN([C@@H](C)CO)C(=O)c2cc(NC(=O)Nc3ccc(C(F)(F)F)cc3)ccc2O1 | · | – | – | · | · | · | ·
C[C@H](CO)N1C[C@H](C)[C@H](CN(C)C(=O)c2cccnc2)Oc2cc(C#CC3CC3)ccc2S1(=O)=O | – | – | – | · | · | · | ·
O=C(C[C@H]1CC[C@H]2[C@@H](COC[C@H](O)CN2Cc2ccc(Oc3ccccc3)cc2)O1)N1CCN(c2ccccc2)CC1 | – | – | 134.4 | 105.4 | – | – | 38.2
OC[C@@H]1[C@H](c2ccc(C#Cc3cccnc3)cc2)[C@H]2CN(Cc3ccccc3F)CCCCN12 | – | – | 114 | 102 | 113 | 50 | 104
COc1ccc(CN(C)C[C@@H]2OCCCC[C@@H](C)Oc3ccc(NC(=O)Nc4ccccc4)cc3C(=O)N([C@@H](C)CO)C[C@H]2C)cc1 | – | – | – | · | · | · | ·
CCN1[C@@H]2c3ccc(-c4ccccc4OC)c(=O)n3C[C@@H]2[C@@H](CO)[C@@H]1C(=O)NCC1CC1 | – | – | – | · | · | · | ·
COCC#Cc1cnc2c(c1)C(=O)N([C@H](C)CO)C[C@@H](C)[C@H](CN(C)C(=O)C1CC1)O2 | – | · | 97 | – | – | – | –
C/C=C/c1ccc2c(c1)O[C@@H](CN(C)Cc1cccnc1)[C@H](C)CN([C@H](C)CO)S2(=O)=O | – | – | 107 | – | – | 52 | 65
Cc1ccccc1S(=O)(=O)N1CCCCN2[C@@H](CO)[C@@H](c3ccc(-c4cccc(F)c4)cc3)[C@@H]2C1 | – | – | – | · | · | · | ·
C[C@H](CO)N1C[C@H](C)[C@@H](CN(C)C(=O)C2CCCCC2)Oc2ncc(C#CC3CC3)cc2C1=O | – | · | – | · | · | · | ·
CC(C)CC#Cc1ccc2c(c1)O[C@@H](CN(C)C(=O)Cc1ccccc1)[C@@H](C)CN([C@H](C)CO)S2(=O)=O | – | – | 127.0 | 98.2 | 112.5 | – | 103.3
CO[C@@H](CN(C)S(=O)(=O)c1ccc(Cl)cc1)[C@@H](C)CN([C@@H](C)CO)S(=O)(=O)c1cccc(Cl)c1 | – | · | – | · | · | · | ·
SMILES | Pf Dd2 growth | C diff growth | T cruzi growth-1 | T cruzi growth-2 | T cruzi growth-3 | NIH3T3 tox | 3T3 cytotox 2
C[C@H]1CN([C@@H](C)CO)C(=O)c2cccc(NC(=O)c3ccc(-c4nccs4)cc3)c2O[C@H]1CN(C)Cc1ccc(C(F)(F)F)cc1 | – | · | – | · | · | · | ·
OC[C@@H]1[C@H](c2ccc(/C=C/c3ccccc3)cc2)[C@H]2CN(Cc3cncnc3)CCCCN12 | – | – | – | · | · | · | ·
C[C@@H]1CCCCO[C@H](CN(C)C(=O)Nc2ccc(C(F)(F)F)cc2)[C@@H](C)CN([C@H](C)CO)C(=O)c2cc(NS(=O)(=O)c3ccc(F)cc3)ccc2O1 | – | – | 100.0 | 109.3 | – | – | –
COc1cccc(-c2ccc3c(c2)[C@H]2[C@H](CCN2S(=O)(=O)C2=NC(C)C=N2)[C@@H](CO)N3C)c1 (stereo partly drawn) | – | – | – | · | · | · | ·
C[C@H](CO)N1C[C@H](C)[C@H](CN(C)C(=O)NC2CCCCC2)OCc2cnnn2CCCC1=O | – | – | – | · | · | · | ·
CO[C@@H]1CN(C)C(=O)c2ccc(NC(=O)Nc3ccccc3)cc2OC[C@@H](C)N(C(=O)Nc2c(C)noc2C)C[C@H]1C | – | – | – | · | · | · | ·
COCC#Cc1ccc([C@H]2[C@@H](CO)N3CCCCN(S(=O)(=O)c4ccc(OC)cc4)C[C@@H]23)cc1 | – | – | ? | 100 | – | – | 34
COc1ccc(C#Cc2ccc3c(c2)O[C@@H](CN(C)C(=O)NC2CCCCC2)[C@@H](C)CN([C@@H](C)CO)S3(=O)=O)cc1 | – | – | ? | ? | 114 | – | –
CN(C)CC(=O)N1[C@@H]2c3ccc(-c4ccc(F)cc4)c(=O)n3C[C@@H]2[C@@H](CO)[C@@H]1C(=O)NC1CCCC1 | – | – | 101 | – | – | – | –
Cc1ccc(S(=O)(=O)N(C)C[C@@H]2OCCCC[C@@H](C)Oc3ccc(NC(=O)NC4CCCCC4)cc3C(=O)N([C@H](C)CO)C[C@H]2C)cc1 | -81 | – | 99 | 109 | – | – | –
CO[C@H]1CN(C)C(=O)c2ccc(NS(C)(=O)=O)cc2OC[C@H](C)N(C)C[C@H]1C | – | – | – | · | · | · | ·
CCCN(C)C[C@@H]1Oc2ncc(C#CC3CC3)cc2C(=O)N([C@@H](C)CO)C[C@@H]1C | – | – | – | · | · | · | ·
COCC#Cc1ccc2c(c1)O[C@H](CN(C)S(=O)(=O)c1cccc(F)c1)[C@H](C)CN([C@@H](C)CO)S2(=O)=O | – | – | – | · | · | · | ·
